Test [1] can be described thus: ATG_CRE_CIS: Attagene CIS-FACTORIAL HepG2 Assay for human cAMP Responsive Element (CRE) binding protein 3 (AID 2282926). The note with it: HepG2 CRE cis-reporter, Attagene multiplexed mRNA; actives raise or lower the signal. In short, it runs like this: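 HepG2 cells transiently transfected with cis-element-driven multiple reporter transcription units; CRE reporter mRNA measured 24 h after dosing by RT-PCR, 6-FAM labelling, HpaI digestion and capillary electrophoresis. Bidirectional fit versus DMSO baseline.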

The target in test [2] is CCAAT/enhancer-binding protein beta (Homo sapiens) (UniProt P17676). The experiment in a line: ATG_C_EBP_CIS: Attagene CIS-FACTORIAL HepG2 Assay for human CCAAT/Enhancer Binding Protein (C/EBP) beta (AID 2282927). The note with it: HepG2 Attagene cis-factorial transcription factor reporter; actives raise or lower the signal. In short, it runs like this:
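Changes in reporter mRNA, rather than exogenous chimeric receptor activity, reflect native C/EBP signalling in transfected HepG2 cells dosed for 24 h; transcripts are detected by RT-PCR and capillary electrophoresis.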

Test [3] is described as follows: ATG_CMV_CIS: Attagene CIS-FACTORIAL HepG2 Assay for human CMV (Internal Marker) (AID 2282928).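 Also: endpoint acts as a background internal control marker rather than a target.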 The conditions noted are these: HepG2 CMV promoter reporter, transcription factor profiling; actives raise or lower the signal. Summed up:
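Cell system: HepG2, transiently transfected multiple reporter units under cis promoters. Exposure: 24 h. Detection: RT-PCR, FAM labeling, HpaI digestion, capillary electrophoresis. Analysis: bidirectional, DMSO baseline.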

The nature of test [4]: ATG_AP_1_CIS: Attagene CIS-FACTORIAL HepG2 Assay for human Activator Protein 1 (AP-1) (AID 2282931). The conditions noted are these: HepG2 Attagene cis-factorial AP-1 reporter mRNA; actives raise or lower the signal. In short, it runs like this:
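Multiplexed HepG2 reporter assay, 24 h dosing. mRNA induction detected by RT-PCR plus capillary electrophoresis. Activity fitted in both directions against DMSO.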

Test [5] is described as follows: ATG_AP_2_CIS: Attagene CIS-FACTORIAL HepG2 Assay for human Activator Protein 2 (AP-2) (AID 2282932). The note with it: HepG2 AP-2 cis-reporter, Attagene transcription factor profiling; actives raise or lower the signal. In short, it runs like this:
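Step one: transient transfection of HepG2 with reporter transcription units. Step two: 24 h chemical exposure. Step three: RNA extraction, RT-PCR, labelled fragment analysis by capillary electrophoresis; DMSO serves as baseline.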

Test [6] in a line: ATG_BRE_CIS: Attagene CIS-FACTORIAL HepG2 Assay for human Bone Morphogenetic Protein (BMP) Response Element (BRE) (AID 2282933). The conditions noted are these: HepG2 BMP response element reporter, Attagene transcription factor profiling; actives raise or lower the signal. Summed up:
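Endogenous transcription factor activity read in transiently transfected HepG2 cells after 24 h chemical exposure. Bidirectional curve fitting against DMSO; readout is reporter transcript level by RT-PCR with capillary electrophoresis of labelled products.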

For test [7], the target named is Transcription factor E2F1 (Homo sapiens) (UniProt Q01094). The experiment in a line: ATG_E2F_CIS: Attagene CIS-FACTORIAL HepG2 Assay for human E2F Transcription Factor 1 (AID 2282935). The note with it: HepG2 Attagene cis-reporter, E2F reporter RNA transcripts; actives raise or lower the signal. Summed up:
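Total RNA from 24 h-treated, reporter-transfected HepG2 cells undergoes DNase I treatment, oligo(dT) reverse transcription, PCR and 6-FAM primer extension before capillary electrophoresis.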

Test [8] can be described thus: ATG_E_Box_CIS: Attagene CIS-FACTORIAL HepG2 Assay for human Enhancer Box (E-box) (AID 2282936). The conditions noted are these: HepG2 E-box cis-reporter transcription, actives raise or lower the signal. In short, it runs like this: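 DMSO served as negative control and baseline for bidirectional fitting. Human hepatoma HepG2 cells, transiently transfected with cis-reporter constructs, were dosed 24 h; reporter mRNA read by RT-PCR and capillary electrophoresis.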

A short description of test [9]: ATG_M_61_CIS: Attagene CIS-FACTORIAL HepG2 Assay for M61 Transcription Factor (Internal Marker) (AID 2282937). The note with it: HepG2 Attagene CIS-FACTORIAL M61 internal marker reporter; actives raise or lower the signal. In short, it runs like this: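 Endogenous transcription factor activity in HepG2 is read through transiently transfected cis-element reporter units. After 24 h dosing, RNA undergoes reverse transcription, PCR and primer extension with 6-FAM before capillary electrophoresis; DMSO-referenced bidirectional fit.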

A short description of test [10]: ATG_EGR_CIS: Attagene CIS-FACTORIAL HepG2 Assay for human Early Growth Response 1 (EGR1) (AID 2282938). The conditions noted are these: HepG2 Attagene CIS-FACTORIAL EGR reporter mRNA; actives raise or lower the signal. Summed up: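 Activity is taken as induction or loss of reporter mRNA versus DMSO, fitted bidirectionally. Transcripts from cis-regulated reporter units in transiently transfected HepG2 were measured after 24 h by RT-PCR with capillary electrophoresis.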

Test [11] is described as follows: ATG_M_19_CIS: Attagene CIS-FACTORIAL HepG2 Assay for M19 Transcription Factor (Internal Marker) (AID 2282939). The conditions noted are these: HepG2 Attagene CIS-FACTORIAL M19 internal marker reporter; actives raise or lower the signal. In short, it runs like this: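 Internal marker readout, fitted in both directions against DMSO, from HepG2 cells carrying transfected cis-element reporter constructs; RT-PCR and capillary electrophoresis of reporter mRNA after 24 h exposure.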

Test [12] is described as follows: ATG_GATA_CIS: Attagene CIS-FACTORIAL HepG2 Assay for human GATA Binding Protein (AID 2282944). The note with it: HepG2 GATA cis-element reporter, Attagene multiplex mRNA; actives raise or lower the signal. In short, it runs like this:
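Reporter transcripts from a GATA cis-regulated unit, among multiplexed reporters in transfected HepG2 cells, were measured by RT-PCR with capillary electrophoresis after 24 h dosing. Induction or loss scored relative to DMSO.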

The nature of test [13]: ATG_GLI_CIS: Attagene CIS-FACTORIAL HepG2 Assay for human Zinc Finger Protein GLI1 (AID 2282945). The note with it: HepG2, Attagene cis-factorial reporter mRNA, GLI element; actives raise or lower the signal. Summed up: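 Bidirectional curve fits relative to DMSO, using reporter mRNA levels from RT-PCR plus capillary electrophoresis. Cells were HepG2 transiently carrying cis-regulated reporter constructs, harvested 24 h after dosing.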

The nature of test [14]: ATG_ISRE_CIS: Attagene CIS-FACTORIAL HepG2 Assay for human Interferon Regulatory Factor 1 (IRF1) binding to an Interferon-Stimulated Response Element (ISRE) (AID 2282948). The note with it: HepG2 ISRE cis-reporter (Attagene), mRNA transcription readout; actives raise or lower the signal. In short, it runs like this:
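Quantitation relies on labelled RT-PCR fragments separated by capillary electrophoresis. Human HepG2 cells bearing cis-promoter reporter constructs were treated 24 h; DMSO served as baseline for bidirectional fitting.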

Test [15] can be described thus: ATG_M_32_CIS: Attagene CIS-FACTORIAL HepG2 Assay for M32 Transcription Factor (Internal Marker) (AID 2282949).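 Also: background control marker of the multiplexed CIS panel rather than a real target.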 The conditions noted are these: HepG2 Attagene cis-factorial M32 reporter, mRNA; actives raise or lower the signal. Summed up: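 Following 24 h chemical exposure of HepG2 cells transiently expressing cis-promoter reporter constructs, reporter transcript levels were determined by RT-PCR with fluorescent labelling and capillary electrophoresis, then fitted bidirectionally against DMSO.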

A short description of test [16]: ATG_MRE_CIS: Attagene CIS-FACTORIAL HepG2 Assay for human Metal Responsive Element (MRE) (AID 2282954). The note with it: HepG2 MRE cis-reporter transcription, Attagene multiplex; actives raise or lower the signal. In short, it runs like this:
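After a 24 h chemical exposure, transiently transfected HepG2 cells yield RNA whose reporter sequences are amplified, FAM-labelled and sized by capillary electrophoresis. Curves are fitted bidirectionally relative to DMSO.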

For test [17], the target named is Paired box protein Pax-6 (Homo sapiens) (UniProt P26367). The experiment in a line: ATG_Pax6_CIS: Attagene CIS-FACTORIAL HepG2 Assay for human Paired Box 6 (PAX6) (AID 2282956). The conditions noted are these: HepG2 CIS-FACTORIAL PAX6 reporter transcription, RNA readout; actives raise or lower the signal. In short, it runs like this: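 After twenty-four hours of chemical exposure, transfected HepG2 cells are harvested for RNA. Cis-promoter reporter transcripts are amplified, fluorescently labelled and sized by capillary electrophoresis, with gain and loss of signal scored against DMSO.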

The nature of test [18]: ATG_PXRE_CIS: Attagene CIS-FACTORIAL HepG2 Assay for human Pregnane X Receptor Element (PXRE) (AID 2282957). The note with it: HepG2 Attagene CIS-FACTORIAL PXRE reporter, mRNA; actives raise or lower the signal. Summed up: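 HepG2 cells transiently transfected with cis-element-driven multiplexed reporter units; after 24 h chemical exposure, reporter mRNA measured by RT-PCR, 6-FAM labelling, HpaI digestion and capillary electrophoresis. Bidirectional fitting relative to DMSO.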

Test [19] concerns the target Transcription factor Sp1 (Homo sapiens) (UniProt P08047). The experiment in a line: ATG_Sp1_CIS: Attagene CIS-FACTORIAL HepG2 Assay for human Specificity Protein 1 (Sp1) (AID 2282961). The note with it: HepG2 Sp1 cis-reporter transcription, actives raise or lower the signal. Summed up: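 Cells: HepG2, transiently transfected with cis-regulated multiplexed reporters. Exposure: 24 h. Detection: reporter transcripts amplified, fluorescently labeled, restriction-digested and sized by capillary electrophoresis. Analysis: bidirectional fit relative to DMSO.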

For test [20], the target named is Signal transducer and activator of transcription 3 (Homo sapiens) (UniProt P40763). The experiment in a line: ATG_STAT3_CIS: Attagene CIS-FACTORIAL HepG2 Assay for human Signal Transducer and Activator of Transcription 3 (STAT3) (AID 2282963). The note with it: HepG2, Attagene cis-factorial STAT3 reporter transcription; actives raise or lower the signal. In short, it runs like this: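 After a 24 h compound incubation, total RNA from MRTU-transfected HepG2 cells was converted to cDNA and reporter sequences PCR-amplified, labelled and profiled by capillary electrophoresis. Gain and loss of signal were referenced to DMSO.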

The structures appear in SMILES notation. Activity calls are given as the source filed them. The calls were made as follows: active = hit-call score of the fitted dose curve at least 0.9, where 1 is the maximum; inactive = score below 0.9.

What is called AC50 is the concentration giving half of the maximal activity seen.

Chain of Transcription factor Sp1 (Homo sapiens) (P08047 whole entry, looked up): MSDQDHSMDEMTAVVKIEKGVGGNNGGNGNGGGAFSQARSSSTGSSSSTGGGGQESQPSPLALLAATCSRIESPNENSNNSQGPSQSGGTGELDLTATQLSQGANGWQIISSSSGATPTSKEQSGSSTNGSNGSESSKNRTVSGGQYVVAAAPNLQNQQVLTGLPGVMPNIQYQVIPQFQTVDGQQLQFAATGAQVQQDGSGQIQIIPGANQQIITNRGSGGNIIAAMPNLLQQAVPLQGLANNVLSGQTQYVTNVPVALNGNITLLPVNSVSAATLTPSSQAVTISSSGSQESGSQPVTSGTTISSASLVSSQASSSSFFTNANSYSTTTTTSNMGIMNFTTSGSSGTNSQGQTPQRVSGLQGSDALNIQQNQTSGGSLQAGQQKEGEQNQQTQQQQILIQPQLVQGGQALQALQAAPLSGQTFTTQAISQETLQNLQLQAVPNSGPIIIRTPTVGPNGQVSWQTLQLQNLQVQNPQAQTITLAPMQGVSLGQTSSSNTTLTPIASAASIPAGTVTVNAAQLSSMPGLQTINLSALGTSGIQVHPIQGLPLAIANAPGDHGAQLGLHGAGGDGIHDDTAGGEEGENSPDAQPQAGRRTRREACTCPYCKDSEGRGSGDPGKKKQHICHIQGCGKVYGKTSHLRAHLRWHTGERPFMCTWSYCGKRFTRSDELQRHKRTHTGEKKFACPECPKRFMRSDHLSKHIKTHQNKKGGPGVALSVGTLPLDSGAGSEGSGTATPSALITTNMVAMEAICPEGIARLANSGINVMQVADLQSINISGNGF
Chain of Transcription factor E2F1 (Homo sapiens) (Q01094 whole entry, looked up): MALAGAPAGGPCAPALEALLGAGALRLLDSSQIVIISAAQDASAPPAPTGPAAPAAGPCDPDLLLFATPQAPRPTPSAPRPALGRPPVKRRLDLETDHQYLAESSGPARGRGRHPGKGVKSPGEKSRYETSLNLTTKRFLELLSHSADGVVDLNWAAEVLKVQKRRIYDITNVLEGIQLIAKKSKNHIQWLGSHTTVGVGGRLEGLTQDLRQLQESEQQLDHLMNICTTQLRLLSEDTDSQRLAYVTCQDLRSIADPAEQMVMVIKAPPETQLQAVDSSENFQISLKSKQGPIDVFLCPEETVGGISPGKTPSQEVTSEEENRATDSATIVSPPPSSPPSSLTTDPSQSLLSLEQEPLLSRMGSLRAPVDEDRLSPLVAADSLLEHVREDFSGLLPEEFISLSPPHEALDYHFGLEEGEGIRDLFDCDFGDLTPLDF
Chain of CCAAT/enhancer-binding protein beta (Homo sapiens) (P17676 whole entry, looked up): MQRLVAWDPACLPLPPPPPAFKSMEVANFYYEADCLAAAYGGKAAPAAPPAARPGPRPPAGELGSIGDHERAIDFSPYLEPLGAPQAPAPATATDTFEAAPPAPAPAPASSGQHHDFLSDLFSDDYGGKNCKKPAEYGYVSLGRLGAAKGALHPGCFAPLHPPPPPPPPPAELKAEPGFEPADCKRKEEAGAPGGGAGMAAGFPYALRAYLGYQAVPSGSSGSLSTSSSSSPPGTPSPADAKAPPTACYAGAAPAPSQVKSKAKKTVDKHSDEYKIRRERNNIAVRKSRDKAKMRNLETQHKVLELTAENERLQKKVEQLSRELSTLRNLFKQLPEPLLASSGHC
Chain of Signal transducer and activator of transcription 3 (Homo sapiens) (P40763 whole entry, looked up): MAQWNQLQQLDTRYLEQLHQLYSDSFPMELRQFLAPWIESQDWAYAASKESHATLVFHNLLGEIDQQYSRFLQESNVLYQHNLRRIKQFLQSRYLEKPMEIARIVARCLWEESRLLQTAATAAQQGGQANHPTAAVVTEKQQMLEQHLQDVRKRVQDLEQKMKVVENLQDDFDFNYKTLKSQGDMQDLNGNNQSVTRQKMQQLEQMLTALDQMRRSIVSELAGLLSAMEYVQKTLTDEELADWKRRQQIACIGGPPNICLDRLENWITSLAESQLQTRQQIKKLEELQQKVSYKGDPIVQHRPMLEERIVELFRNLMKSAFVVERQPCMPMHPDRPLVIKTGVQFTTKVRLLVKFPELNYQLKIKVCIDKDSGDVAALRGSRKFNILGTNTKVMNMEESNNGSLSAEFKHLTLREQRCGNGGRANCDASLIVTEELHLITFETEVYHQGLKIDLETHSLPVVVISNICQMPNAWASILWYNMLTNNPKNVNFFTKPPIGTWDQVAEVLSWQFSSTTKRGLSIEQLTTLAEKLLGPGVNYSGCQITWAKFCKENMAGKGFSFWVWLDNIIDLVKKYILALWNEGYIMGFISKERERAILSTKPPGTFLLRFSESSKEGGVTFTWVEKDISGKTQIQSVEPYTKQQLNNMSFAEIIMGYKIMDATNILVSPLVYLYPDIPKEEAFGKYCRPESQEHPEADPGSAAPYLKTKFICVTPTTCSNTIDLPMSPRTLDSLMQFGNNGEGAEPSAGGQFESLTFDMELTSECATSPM
Chain of Paired box protein Pax-6 (Homo sapiens) (P26367 whole entry, looked up): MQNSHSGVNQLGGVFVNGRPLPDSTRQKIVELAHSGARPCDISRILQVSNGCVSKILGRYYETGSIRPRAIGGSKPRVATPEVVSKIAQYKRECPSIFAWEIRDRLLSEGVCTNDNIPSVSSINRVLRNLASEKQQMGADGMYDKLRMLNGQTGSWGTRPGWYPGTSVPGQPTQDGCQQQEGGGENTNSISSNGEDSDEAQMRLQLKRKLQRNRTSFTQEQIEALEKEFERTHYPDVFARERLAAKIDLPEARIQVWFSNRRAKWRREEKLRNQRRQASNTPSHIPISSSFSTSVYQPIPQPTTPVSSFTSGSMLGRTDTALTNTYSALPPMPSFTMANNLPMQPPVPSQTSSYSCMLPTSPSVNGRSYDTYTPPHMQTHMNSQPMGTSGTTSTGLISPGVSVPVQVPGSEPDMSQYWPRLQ

In the case of `CC/C=C\CC/C=C/C(OCC)OCC`, the compound was classed as inactive in test [1], in test [2], in test [4], in test [5], in [6] and in test [7]. The result in test [8], in test [9], in test [10], in [11], in [12] and in [13] was inactive. For the same compound, the compound was called inactive in [15], in test [17], in test [19] and in test [20]. Further, the AC50 in [3] was 150 µM (active); in test [14], 142 µM (active); in test [16], 136 µM (active); in [18], 4.02 µM (active).
In the case of `COCCCN`, the result in [1], in test [2], in [3], in test [4], in [5] and in test [6] was inactive. Besides, the result in test [7], in test [8], in test [9], in test [10], in test [11] and in test [12] was inactive. Besides, the call in test [13], in test [14], in test [15], in test [16], in test [17] and in test [18] was inactive. Further, the call in [19] and in [20] was inactive.
Turning to `CC(=O)CCc1ccccc1`, the result in [1], in test [2], in test [3], in [4], in test [5] and in [6] was inactive. Moreover, the call in test [7], in test [8], in test [9], in test [10], in test [11] and in test [12] was inactive. Also, the result in [13], in [14], in [15], in test [16], in test [17] and in [18] was inactive. Besides, the compound was classed as inactive in [19] and in [20].
On to `CCCCCCC1CCCC(=O)O1` (stereo not given), for which the compound was called inactive in test [1], in test [2], in test [3], in test [4], in [5] and in test [6]. The call in [7], in [9], in test [10], in test [11], in test [12] and in [13] was inactive. For the same compound, the result in test [14], in test [15], in test [16], in [17], in [19] and in test [20] was inactive. In addition, the AC50 in test [8] is 75.2 µM (active); in test [18] it was 37.5 µM (active).
`COC(=O)/C=C\C(=O)OC`: the call in [1], in test [2], in test [3], in test [5], in test [6] and in test [7] was inactive. For the same compound, the outcome in test [8], in test [9], in test [11], in test [12], in [13] and in [15] was inactive. Further, the outcome in [16], in test [17], in test [19] and in test [20] was inactive. Further, the AC50 in [4] is 28.1 µM (active); in [10], 83.1 µM (active); in [14], 45.8 µM (active); in test [18] it was 6.26 µM (active).
Regarding `Clc1ccc(Sc2cc(Cl)c(Cl)cc2Cl)cc1`, the result in test [1], in test [2], in [3], in test [4], in test [5] and in test [6] was inactive. For the same compound, the call in test [7], in [8], in test [9], in [10], in [11] and in [12] was inactive. The compound was classed as inactive in test [13], in test [14], in test [15], in [16], in test [17] and in test [19]. Besides, the result in test [20] was inactive. For the same compound, in test [18], the AC50 was 5.97 µM (active).
For the compound `OCCOCCOCCOCCOCCO`, the compound was classed as inactive in test [1], in test [2], in [3], in [4], in test [5] and in [6]. Moreover, the compound was called inactive in [7], in test [8], in [9], in test [10], in test [11] and in test [12]. Also, the compound was classed as inactive in test [13], in [14], in test [15], in test [16], in test [17] and in test [18]. Also, the outcome in test [19] and in [20] was inactive.
